Consider one molecule from the supplement of paper PMC6411743.

The target in the test is T1, UniProt Q9NPI1|Q9NPI1-2.
T1 sequence (whole entry): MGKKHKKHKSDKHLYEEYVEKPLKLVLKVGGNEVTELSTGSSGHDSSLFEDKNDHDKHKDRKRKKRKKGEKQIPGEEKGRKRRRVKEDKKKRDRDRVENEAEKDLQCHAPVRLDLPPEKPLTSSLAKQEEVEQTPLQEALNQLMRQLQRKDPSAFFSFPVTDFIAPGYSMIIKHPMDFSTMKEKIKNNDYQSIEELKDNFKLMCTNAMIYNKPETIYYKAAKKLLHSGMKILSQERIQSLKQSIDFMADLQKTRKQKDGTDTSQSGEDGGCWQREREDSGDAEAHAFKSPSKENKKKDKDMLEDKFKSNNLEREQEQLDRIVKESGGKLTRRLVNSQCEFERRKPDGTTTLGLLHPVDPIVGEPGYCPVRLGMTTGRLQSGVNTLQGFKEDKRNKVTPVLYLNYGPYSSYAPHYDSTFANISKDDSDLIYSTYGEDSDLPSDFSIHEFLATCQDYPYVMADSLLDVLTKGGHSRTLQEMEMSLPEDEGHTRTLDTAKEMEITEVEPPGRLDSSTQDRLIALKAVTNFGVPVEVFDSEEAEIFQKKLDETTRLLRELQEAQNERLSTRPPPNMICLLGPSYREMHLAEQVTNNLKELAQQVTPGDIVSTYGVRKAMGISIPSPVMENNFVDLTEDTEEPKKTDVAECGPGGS
Description: NP40-soluble protein abundance relative to vehicle (solubility fold change) (ratio); higher = more soluble protein in presence of GTP. The procedure:
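Solubility proteome profiling in Jurkat crude lysate. Lysate was treated with Mg-GTP (0.1-10 mM) for 10 min at room temperature and 3 min at 37 °C, then solubilised with 0.8% NP40 and benzonase, followed by ultracentrifugation. Proteins were quantified by TMT10 LC-MS/MS; the value is the NP40-soluble abundance relative to the NP40-processed vehicle, from 3 independent experiments.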

± gives the standard deviation of the averaged measurements. The full data set covers some 5,400 targets. This sample favours those with the largest changes.

On to `Nc1nc2c(ncn2[C@@H]2O[C@H](COP(=O)(O)OP(=O)(O)OP(=O)(O)O)[C@@H](O)[C@H]2O)c(=O)[nH]1` [guanosine triphosphate], for which the NP40-soluble protein abundance runs as follows: (concentration: 0.1mM) 1.09 ± 0.029; (concentration: 0.5mM) 1.11 ± 0.036; (concentration: 1mM) 1.22 ± 0.041; (concentration: 2mM) 1.36 ± 0.098; (concentration: 4mM) 1.4 ± 0.18; (concentration: 6mM) 1.47 ± 0.2. Besides, the NP40-soluble protein abundance worked out at 1.58 ± 0.32 (concentration: 8mM) and 1.56 ± 0.28 (concentration: 10mM).
